The source of these data is PubChem BioAssay (EPA / NIEHS).

The structures appear in SMILES notation. Inconclusive results are not listed. The source made the active and inactive calls. The calls were made as follows, unless noted: active = hit-call score of the fitted dose curve at least 0.9, where 1 is the maximum; inactive = score below 0.9.

Experiment [1] concerns the target Paired box protein Pax-6 (Homo sapiens) (UniProt P26367). Description: ATG_Pax6_CIS: Attagene CIS-FACTORIAL HepG2 Assay for human Paired Box 6 (PAX6) (AID 2282956). As to conditions: HepG2 CIS-FACTORIAL PAX6 reporter transcription, RNA readout; actives raise or lower the signal. A digest of the protocol:
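DMSO-referenced bidirectional fits of reporter mRNA fluorescence; HepG2 with transient cis-promoter MRTUs, 24 h post-dose, RT-PCR plus capillary electrophoresis detection.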

Experiment [2] can be described thus: ATG_PXRE_CIS: Attagene CIS-FACTORIAL HepG2 Assay for human Pregnane X Receptor Element (PXRE) (AID 2282957). Particulars: HepG2 Attagene CIS-FACTORIAL PXRE reporter, mRNA; actives raise or lower the signal. Put shortly:
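Fluorescent capillary electrophoresis of amplified reporter cDNA gave the signal, collected 24 h after dosing HepG2 cells that held transfected cis-element reporter constructs.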

Experiment [3] is described as follows: ATG_PPRE_CIS: Attagene CIS-FACTORIAL HepG2 Assay for human Peroxisome Proliferator-activated Response Element (PPRE) (AID 2282958). As to conditions: HepG2 PPRE cis-element reporter, Attagene transcription factor profiling; actives raise or lower the signal. Put shortly:
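After human HepG2 hepatoma cells were transiently transfected with cis-promoter reporter constructs, they were exposed to test chemicals for 24 hours. Reporter RNA was then reverse-transcribed, PCR-amplified, FAM-labeled, HpaI-digested and quantified by capillary electrophoresis.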

Experiment [4] in a line: ATG_RORE_CIS: Attagene CIS-FACTORIAL HepG2 Assay for human RAR-related Orphan Receptor Element (RORE) (AID 2282959). Particulars: HepG2 Attagene cis-factorial RORE reporter, mRNA; actives raise or lower the signal. A digest of the protocol: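 Measured here: transcript induction of a cis-regulated reporter in HepG2 cells transiently transfected via FuGene 6. After 24 h, RNA was processed by RT-PCR and fluorescent capillary electrophoresis; DMSO defined baseline activity.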

A short description of experiment [5]: ATG_Sox_CIS: Attagene CIS-FACTORIAL HepG2 Assay for human SRY-box transcription factor (SOX) (AID 2282960). Particulars: HepG2 Attagene cis-factorial SOX reporter, mRNA; actives raise or lower the signal. A digest of the protocol:
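Using transiently transfected HepG2 cells, reporter transcription driven by cis elements was assessed 24 h after dosing. Signal was fluorescence of capillary-separated RT-PCR products, with DMSO defining baseline activity.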

Experiment [6] has as its target Transcription factor Sp1 (Homo sapiens) (UniProt P08047). Description: ATG_Sp1_CIS: Attagene CIS-FACTORIAL HepG2 Assay for human Specificity Protein 1 (Sp1) (AID 2282961). As to conditions: HepG2 Sp1 cis-reporter transcription, actives raise or lower the signal. Put shortly: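 After transient transfection of HepG2 cells with cis-promoter reporter units and 24 h chemical treatment, reporter transcripts were quantified by RT-PCR and capillary electrophoresis fluorescence. Gain- and loss-of-signal fitted against DMSO.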

Experiment [7] has as its target Signal transducer and activator of transcription 3 (Homo sapiens) (UniProt P40763). As to the kind of experiment: ATG_STAT3_CIS: Attagene CIS-FACTORIAL HepG2 Assay for human Signal Transducer and Activator of Transcription 3 (STAT3) (AID 2282963). Particulars: HepG2, Attagene cis-factorial STAT3 reporter transcription; actives raise or lower the signal. A digest of the protocol: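 Uses human liver HepG2 transiently carrying cis-regulated reporter transcription units. Following 24 h dosing, reporter mRNA induction was detected by RT-PCR and capillary electrophoresis, analysed bidirectionally versus DMSO.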

The nature of experiment [8]: ATG_TA_CIS: Attagene CIS-FACTORIAL HepG2 Assay for human TA Basal Promoter (AID 2282964). Particulars: HepG2 Attagene CIS-factorial TA basal promoter reporter; actives raise or lower the signal. Put shortly:
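Background-control readout: TA basal promoter reporter mRNA, fitted in both directions relative to DMSO. Measured by RT-PCR and capillary electrophoresis 24 hours after treating HepG2 human liver cells transiently carrying multiplexed cis-regulated reporter constructs.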

Experiment [9] can be described thus: ATG_TCF_b_cat_CIS: Attagene CIS-FACTORIAL HepG2 Assay for human T-Cell-Factor with beta-catenin (TCF/b-cat) (AID 2282965). Particulars: HepG2 TCF/beta-catenin cis-reporter transcription, actives raise or lower the signal. Put shortly:
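In this cis-format system, transfected HepG2 cells report endogenous transcription factor activity. Readout after 24 h exposure is reporter transcript abundance from RT-PCR and capillary electrophoresis, analysed for gain or loss of signal versus DMSO.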

Experiment [10] is described as follows: ATG_TGFb_CIS: Attagene CIS-FACTORIAL HepG2 Assay for human Transforming Growth Factor (TGF) (AID 2282967). Particulars: HepG2 Attagene CIS TGFb reporter, mRNA transcription; actives raise or lower the signal. A digest of the protocol:
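Endogenous TGFB1-linked transcription factor activity read as reporter mRNA via RT-PCR and capillary electrophoresis, 24 h after dosing transiently transfected HepG2 cells. Gain or loss of signal fitted relative to DMSO.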

Experiment [11] in a line: ATG_VDRE_CIS: Attagene CIS-FACTORIAL HepG2 Assay for human Vitamin D Receptor Element (VDRE) (AID 2282968). Particulars: HepG2 VDRE cis-reporter transcription, actives raise or lower the signal. Put shortly: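 Transfected HepG2 reporter cells, chemical treatment 24 h. RNA isolated, cDNA amplified with reporter-specific primers, products analysed by capillary electrophoresis. Endpoint fitted in both directions versus DMSO.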

For experiment [12], the target named is X-box-binding protein 1 (Homo sapiens) (UniProt P17861). Description: ATG_Xbp1_CIS: Attagene CIS-FACTORIAL HepG2 Assay for human X-box Binding Protein 1 (XBP1) (AID 2282972). Particulars: HepG2 XBP1 cis-element reporter, Attagene multiplex; actives raise or lower the signal. Put shortly: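 Changes in reporter transcript abundance, read by RT-PCR and capillary electrophoresis, reflect endogenous transcription factor activity. Transfected HepG2 cells received compound for 24 hours; DMSO defined baseline for bidirectional analysis.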
Chain of X-box-binding protein 1 (Homo sapiens) (P17861 whole entry, looked up): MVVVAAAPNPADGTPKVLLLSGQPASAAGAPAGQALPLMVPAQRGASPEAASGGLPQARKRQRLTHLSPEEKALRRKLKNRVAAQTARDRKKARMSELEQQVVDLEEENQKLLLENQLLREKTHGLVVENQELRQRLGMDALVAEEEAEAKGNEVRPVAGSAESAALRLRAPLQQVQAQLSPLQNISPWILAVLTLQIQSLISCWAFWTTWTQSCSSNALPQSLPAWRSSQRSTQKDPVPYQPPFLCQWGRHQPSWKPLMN

The nature of experiment [13]: ATG_M_19_TRANS: Attagene TRANS-FACTORIAL HepG2 Assay for M19 Transcription Factor (Internal Marker) (AID 2282974; active = hit-call score of the fitted dose curve at least 0.9, where 1 is the maximum). Particulars: HepG2 Attagene TRANS-FACTORIAL M19 internal marker reporter. A digest of the protocol: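 Gain-of-signal in reporter mRNA, relative to DMSO, was scored from capillary electrophoresis fluorescence. HepG2 cells carried transiently transfected multiple reporter transcription units and were incubated with test chemicals for 24 h.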

A short description of experiment [14]: ATG_GAL4_TRANS: Attagene TRANS-FACTORIAL HepG2 Assay for GAL4 (Internal Marker) (AID 2282976; active = hit-call score of the fitted dose curve at least 0.9, where 1 is the maximum). As to conditions: HepG2 Attagene TRANS GAL4 internal marker reporter. Put shortly: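 HepG2 cells transiently transfected with multiplexed GAL4-UAS reporter constructs were dosed for 24 h. Reporter mRNA was measured by RT-PCR, 6-FAM primer extension, HpaI digestion and capillary electrophoresis, and gain of signal was fitted relative to DMSO.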

Experiment [15] addresses Estrogen-related receptor gamma (Homo sapiens) (UniProt P62508). Description: ATG_ERRg_TRANS: Attagene TRANS-FACTORIAL HepG2 Assay for human Estrogen-Related Receptor gamma (ERRg) (AID 2282977; active = hit-call score of the fitted dose curve at least 0.9, where 1 is the maximum;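 also: hits increase reporter signal over DMSO so potencies reflect activators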). As to conditions: HepG2 Attagene TRANS reporter, ERRg transactivation. Put shortly: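 Readout: fluorescent reporter-mRNA fragments resolved by capillary electrophoresis after RT-PCR and HpaI cut. Cells: transiently transfected HepG2 carrying GAL4-UAS reporters driven by exogenous NR-Gal4 chimeras, dosed 24 h. Activity fitted upward relative to DMSO baseline.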

Experiment [16] can be described thus: ATG_SREBP_CIS: Attagene CIS-FACTORIAL HepG2 Assay for human Sterol Regulatory Element Binding (SREBP) (AID 2282962). As to conditions: HepG2 Attagene cis-factorial SREBP reporter, mRNA; actives raise or lower the signal. Put shortly:
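In this cis-format assay, HepG2 liver cells express reporters controlled by promoter elements responsive to native transcription factors. Exposure lasts 24 h; reporter mRNA fluorescence from capillary electrophoresis gives the signal, fitted bidirectionally against DMSO.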

The nature of experiment [17]: ATG_TAL_CIS: Attagene CIS-FACTORIAL HepG2 Assay for human TAL Basal Promoter (AID 2282966).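 Also: background control endpoint measuring basal TAL promoter reporter mRNA not a specific factor.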 Particulars: HepG2 Attagene cis-factorial TAL promoter reporter; actives raise or lower the signal. A digest of the protocol: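 Transiently transfected HepG2 (cis-regulated reporter units), 24 h treatment, mRNA read by fluorescent CE after RT-PCR; bidirectional fit, DMSO baseline.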

For experiment [18], the target named is Steroid hormone receptor ERR1 (Homo sapiens) (UniProt P11474). As to the kind of experiment: ATG_ERRa_TRANS: Attagene TRANS-FACTORIAL HepG2 Assay for human Estrogen-Related Receptor alpha (ERRa) (AID 2282971; active = hit-call score of the fitted dose curve at least 0.9, where 1 is the maximum). Particulars: HepG2 Attagene TRANS reporter, ERRa transactivation. A digest of the protocol:
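HepG2 cells transiently transfected with multiplexed GAL4-UAS reporter units reading chimeric ERRa-Gal4 activity; 24 h compound exposure. Reporter mRNA measured by RT-PCR, 6-FAM labelling, HpaI digest and capillary electrophoresis; gain of signal fitted versus DMSO baseline.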

Experiment [19] concerns the target Estrogen receptor (Homo sapiens) (UniProt P03372). As to the kind of experiment: ATG_ERa_TRANS: Attagene TRANS-FACTORIAL HepG2 Assay for human Estrogen Receptor alpha (ERa) (AID 2282970; active = hit-call score of the fitted dose curve at least 0.9, where 1 is the maximum). Particulars: HepG2 Attagene TRANS ERa GAL4 reporter, mRNA. A digest of the protocol:
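One of 30 multiplexed endpoints from a HepG2 TRANS system, this one reports ERa-Gal4-driven reporter mRNA. Transcripts were quantified 24 hours post-dosing by fluorescent RT-PCR and capillary electrophoresis, with activity scored as induction over DMSO.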

Chain of Transcription factor Sp1 (Homo sapiens) (P08047 whole entry, looked up): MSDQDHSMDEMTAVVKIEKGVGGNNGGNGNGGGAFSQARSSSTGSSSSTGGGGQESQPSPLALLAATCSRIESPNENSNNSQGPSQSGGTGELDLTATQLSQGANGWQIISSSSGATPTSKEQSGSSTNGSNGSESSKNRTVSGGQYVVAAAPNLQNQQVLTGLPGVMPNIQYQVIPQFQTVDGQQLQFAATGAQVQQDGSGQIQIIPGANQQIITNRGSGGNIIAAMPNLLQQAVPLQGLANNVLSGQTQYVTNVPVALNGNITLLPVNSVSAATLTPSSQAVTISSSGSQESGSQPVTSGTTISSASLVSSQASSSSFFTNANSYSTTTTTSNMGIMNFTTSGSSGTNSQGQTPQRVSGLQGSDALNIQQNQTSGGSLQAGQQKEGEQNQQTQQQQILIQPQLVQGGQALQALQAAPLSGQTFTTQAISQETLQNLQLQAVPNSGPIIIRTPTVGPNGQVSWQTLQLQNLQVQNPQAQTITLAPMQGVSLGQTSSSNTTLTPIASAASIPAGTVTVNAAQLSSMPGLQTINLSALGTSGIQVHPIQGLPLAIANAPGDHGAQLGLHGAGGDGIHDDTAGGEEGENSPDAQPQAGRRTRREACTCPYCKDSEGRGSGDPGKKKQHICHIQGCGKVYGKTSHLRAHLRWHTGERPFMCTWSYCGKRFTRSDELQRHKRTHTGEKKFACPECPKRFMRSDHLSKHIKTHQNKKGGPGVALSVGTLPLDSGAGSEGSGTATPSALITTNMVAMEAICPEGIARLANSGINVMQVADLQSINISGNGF
Chain of Signal transducer and activator of transcription 3 (Homo sapiens) (P40763 whole entry, looked up): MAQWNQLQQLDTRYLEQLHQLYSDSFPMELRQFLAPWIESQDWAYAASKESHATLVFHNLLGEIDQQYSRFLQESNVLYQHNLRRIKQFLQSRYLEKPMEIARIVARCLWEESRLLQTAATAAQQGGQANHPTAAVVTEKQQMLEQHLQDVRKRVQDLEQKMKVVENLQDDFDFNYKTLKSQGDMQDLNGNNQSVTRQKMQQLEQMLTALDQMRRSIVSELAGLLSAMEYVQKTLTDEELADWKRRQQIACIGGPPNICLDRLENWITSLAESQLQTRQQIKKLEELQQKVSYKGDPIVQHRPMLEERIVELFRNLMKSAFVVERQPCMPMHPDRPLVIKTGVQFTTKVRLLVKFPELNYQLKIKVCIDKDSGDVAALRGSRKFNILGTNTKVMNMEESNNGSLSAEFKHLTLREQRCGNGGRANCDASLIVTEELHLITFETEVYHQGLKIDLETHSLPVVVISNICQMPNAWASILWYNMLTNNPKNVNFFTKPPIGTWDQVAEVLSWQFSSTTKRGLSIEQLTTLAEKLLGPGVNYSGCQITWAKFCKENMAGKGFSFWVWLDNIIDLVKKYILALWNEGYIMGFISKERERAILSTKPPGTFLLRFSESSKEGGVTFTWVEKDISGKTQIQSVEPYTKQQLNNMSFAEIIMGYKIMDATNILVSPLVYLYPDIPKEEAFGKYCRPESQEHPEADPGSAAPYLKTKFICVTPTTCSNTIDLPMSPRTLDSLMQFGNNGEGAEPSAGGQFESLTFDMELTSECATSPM
Chain of Paired box protein Pax-6 (Homo sapiens) (P26367 whole entry, looked up): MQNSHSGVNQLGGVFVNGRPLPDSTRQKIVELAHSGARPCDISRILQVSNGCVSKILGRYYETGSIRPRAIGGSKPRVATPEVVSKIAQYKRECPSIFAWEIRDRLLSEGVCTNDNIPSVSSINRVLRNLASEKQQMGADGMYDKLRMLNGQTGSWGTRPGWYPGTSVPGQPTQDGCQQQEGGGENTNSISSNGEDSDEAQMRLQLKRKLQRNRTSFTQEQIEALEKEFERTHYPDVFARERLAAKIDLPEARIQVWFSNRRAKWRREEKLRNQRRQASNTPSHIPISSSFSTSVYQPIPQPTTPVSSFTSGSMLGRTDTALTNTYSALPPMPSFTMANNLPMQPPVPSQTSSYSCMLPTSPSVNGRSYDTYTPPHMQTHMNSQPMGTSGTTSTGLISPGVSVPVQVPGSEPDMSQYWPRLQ
Chain of Steroid hormone receptor ERR1 (Homo sapiens) (P11474 whole entry, looked up, the tested form may be a part): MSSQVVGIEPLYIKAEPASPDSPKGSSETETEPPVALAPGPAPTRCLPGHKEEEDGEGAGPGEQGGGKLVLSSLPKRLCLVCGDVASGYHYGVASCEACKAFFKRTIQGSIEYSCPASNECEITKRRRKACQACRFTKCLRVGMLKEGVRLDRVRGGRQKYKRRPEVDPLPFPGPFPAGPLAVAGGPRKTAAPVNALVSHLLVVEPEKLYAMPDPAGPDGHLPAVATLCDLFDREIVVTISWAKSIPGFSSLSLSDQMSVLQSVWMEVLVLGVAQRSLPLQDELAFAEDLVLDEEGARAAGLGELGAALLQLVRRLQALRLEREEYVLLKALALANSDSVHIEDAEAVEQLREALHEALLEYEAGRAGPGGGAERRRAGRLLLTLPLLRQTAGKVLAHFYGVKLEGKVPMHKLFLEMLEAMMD
Chain of Estrogen receptor (Homo sapiens) (P03372 whole entry, looked up, the tested form may be a part): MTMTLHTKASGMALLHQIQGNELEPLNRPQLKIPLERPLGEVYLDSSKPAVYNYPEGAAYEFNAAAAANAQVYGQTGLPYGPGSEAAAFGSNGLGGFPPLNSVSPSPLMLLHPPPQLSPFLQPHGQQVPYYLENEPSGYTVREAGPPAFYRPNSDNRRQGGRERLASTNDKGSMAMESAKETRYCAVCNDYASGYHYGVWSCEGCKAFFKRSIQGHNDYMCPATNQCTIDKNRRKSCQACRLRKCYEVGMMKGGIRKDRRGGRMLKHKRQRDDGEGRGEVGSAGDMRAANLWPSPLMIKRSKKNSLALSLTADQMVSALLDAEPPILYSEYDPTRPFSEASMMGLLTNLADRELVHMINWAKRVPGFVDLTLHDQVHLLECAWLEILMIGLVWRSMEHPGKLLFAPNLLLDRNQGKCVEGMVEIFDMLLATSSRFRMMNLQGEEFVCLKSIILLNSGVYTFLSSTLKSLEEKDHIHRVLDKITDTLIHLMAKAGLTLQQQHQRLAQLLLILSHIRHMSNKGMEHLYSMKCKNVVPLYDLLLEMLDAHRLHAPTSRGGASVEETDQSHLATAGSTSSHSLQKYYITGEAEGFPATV
Chain of Estrogen-related receptor gamma (Homo sapiens) (P62508 whole entry, looked up, the tested form may be a part): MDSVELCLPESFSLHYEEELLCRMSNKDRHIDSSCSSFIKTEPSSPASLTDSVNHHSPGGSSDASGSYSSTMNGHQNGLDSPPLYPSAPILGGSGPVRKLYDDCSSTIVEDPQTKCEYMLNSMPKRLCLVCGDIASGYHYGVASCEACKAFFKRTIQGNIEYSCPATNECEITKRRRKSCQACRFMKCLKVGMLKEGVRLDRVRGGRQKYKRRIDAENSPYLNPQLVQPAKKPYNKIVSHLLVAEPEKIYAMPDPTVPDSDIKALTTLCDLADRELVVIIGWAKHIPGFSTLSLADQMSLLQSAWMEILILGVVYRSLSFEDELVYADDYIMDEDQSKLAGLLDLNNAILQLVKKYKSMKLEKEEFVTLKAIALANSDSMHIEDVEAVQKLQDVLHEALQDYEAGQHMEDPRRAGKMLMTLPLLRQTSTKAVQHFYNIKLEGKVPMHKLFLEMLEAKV

With `CC(C)(C)c1n[nH]c(=O)n(N)c1=O`, the compound was classed as inactive in experiment [1], in [2], in experiment [3], in experiment [4], in experiment [5] and in experiment [6]. The result in experiment [7], in experiment [8], in [9], in experiment [10], in [11] and in experiment [12] was inactive. Moreover, the call in experiment [13], in experiment [14] and in [15] was inactive.

With `COCCCOCCCOC`, the outcome in experiment [1], in experiment [2], in experiment [3], in experiment [4], in experiment [5] and in experiment [16] was inactive. Besides, the result in [7], in experiment [8], in experiment [9], in [17], in [10] and in experiment [18] was inactive. For the same compound, the outcome in experiment [12] and in [13] was inactive.

In the case of `OCCCS`, the call in experiment [1], in experiment [2], in experiment [3], in experiment [4], in experiment [5] and in experiment [6] was inactive. Moreover, the result in [16], in experiment [8], in experiment [9], in experiment [17], in experiment [10] and in [11] was inactive. The outcome in [12], in [13] and in experiment [14] was inactive.

A word on the AC50: it is the concentration giving half of the maximal activity seen. `C=CC(C)(CCC=C(C)C)OC(=O)C(C)C` (centres undefined): the call in experiment [1], in experiment [3], in experiment [4], in [5], in [6] and in experiment [7] was inactive. The compound was called inactive in experiment [8], in [9], in [17], in [10], in experiment [11] and in [12]. The compound was classed as inactive in experiment [13]. Also, the AC50 was 8.57 µM (active) in [2] and 38 µM (active) in experiment [19].
